# Measured values: PubChem BioAssay (EPA / NIEHS)
# Records with an inconclusive call do not appear. Calls of active or inactive are those of the source. How the source made its calls, unless noted: active means hit-call score of the fitted dose curve at least 0.9, where 1 is the maximum; inconclusive means response in the unintended direction; inactive means score below 0.9.
# Assays:
# [1] = target: Estrogen receptor (Homo sapiens) (UniProt P03372); assay: OT_ER_ERaERa_1440: Odyssey Thera (OT) 24-hour HEK293T Protein-Complementation Assay for Estrogen Receptor-alpha/-alpha Homodimer (AID 2283349);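 further: hits raise fluorescence above DMSO for agonists and antagonists alike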
# In short: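 HEK293T, stable ERα LBD (aa 310-547) homodimer PCA; 24 h compound exposure; mean fluorescence intensity (nuclear for agonists, nuclear plus cytoplasmic for antagonists) vs vehicle; positive fitting direction, DMSO baseline.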
# [2] = target: Estrogen receptor (Homo sapiens) (UniProt P03372); assay: OT_ER_ERaERa_0480: Odyssey Thera (OT) 8-hour HEK293T Protein-Complementation Assay for Estrogen Receptor-alpha/-alpha Homodimer (AID 2283351);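 further: rise in fluorescence from reassembled reporter fragments on ERα LBD homodimer in nucleus or whole cell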
# In short: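 Cells were treated for 8 hours, then imaged on a laser scanning plate cytometer. Complementation of reporter fragments fused to the human ERα ligand-binding domain (residues 310-547) in HEK293T gave fluorescence, and gain of signal over vehicle was fitted.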
# [3] = target: T1, Estrogen receptor (Homo sapiens) + Estrogen receptor beta (Homo sapiens) (UniProt P03372+Q92731); assay: OT_ER_ERaERb_0480: Odyssey Thera (OT) 8-hour HEK293T Protein-Complementation Assay for Estrogen Receptor-alpha/-beta Heterodimer (AID 2283352)
# In short: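 HEK293T cells expressing ER-alpha/ER-beta LBD fusions to complementary reporter fragments were dosed with compound for 8 hours. Heterodimer formation was read as increased nuclear (agonist) or nuclear plus cytoplasmic (antagonist) mean fluorescence intensity versus DMSO vehicle.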
# [4] = target: T1, Estrogen receptor (Homo sapiens) + Estrogen receptor beta (Homo sapiens); assay: OT_ER_ERaERb_1440: Odyssey Thera (OT) 24-hour HEK293T Protein-Complementation Assay for Estrogen Receptor-alpha/-beta Homodimer (AID 2283356);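 further: heteromer of ER alpha and ER beta binding domains; hits raise reporter fluorescence and both agonists and antagonists give an increase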
# In short: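 HEK293T cells stably expressing a PCA pair of ERα LBD (aa 310-547) and ERβ LBD (aa 263-489) were dosed for 24 h. Fluorescence intensity increase versus DMSO vehicle was fitted as gain-of-signal.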
# [5] = target: Estrogen receptor beta (Homo sapiens) (UniProt Q92731); assay: OT_ER_ERbERb_0480: Odyssey Thera (OT) 8-hour HEK293T Protein-Complementation Assay for Estrogen Receptor-beta/-beta Homodimer (AID 2283357);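 further: active means signal gain over DMSO baseline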
# In short: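 ER-beta LBD homodimer PCA stably expressed in HEK293T; 8 h compound exposure, then formaldehyde fixation and Draq5 staining. Gain in nuclear/cytoplasmic fluorescence intensity versus DMSO vehicle, read on laser scanning cytometer.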
# [6] = target: Estrogen receptor beta (Homo sapiens) (UniProt Q92731); assay: OT_ER_ERbERb_1440: Odyssey Thera (OT) 24-hour HEK293T Protein-Complementation Assay for Estrogen Receptor-beta/-beta Homodimer (AID 2283380);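 further: scored as signal increase over DMSO baseline for both agonists and antagonists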
# In short: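 Fluorescence increase, nuclear for agonists or whole-cell for antagonists, relative to DMSO vehicle, quantified by laser scanning cytometer after fixation and Draq5 staining. Readout from 24 h treatment of HEK293T cells carrying complementation-paired ER beta LBD (aa 310-547).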
# [7] = target: Estrogen receptor (Homo sapiens) (UniProt P03372); assay: OT_ERa_GFPERaERE_0480: Odyssey Thera (OT) 8-hour HeLa Transcription Induction Assay for Estrogen Receptor (AID 2283381; active means hit-call score of the fitted dose curve at least 0.9, where 1 is the maximum; inactive means score below 0.9)
# In short: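 Human cervical HeLa cells were treated for 8 hours, after which ERE-driven GFP induction was measured by fluorescence microscopy; increases over DMSO baseline defined activity.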
# [8] = target: Estrogen receptor (Homo sapiens) (UniProt P03372); assay: OT_ERa_GFPERaERE_0120: Odyssey Thera (OT) 2-hour HeLa Transcription Induction Assay for Estrogen Receptor (AID 2283382)
# In short: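 Cells (human cervical HeLa) receive compound, incubate 2 hours, then are imaged for fluorescent reporter induction. Images are quantified by high content analysis, and activity is fitted as gain of signal against DMSO.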
# [9] = target: Retinoic acid receptor RXR-alpha (Homo sapiens) (UniProt P19793); assay: OT_NURR1_NURR1RXRa_0480: Odyssey Thera (OT) 8-hour HEK293T Protein Complementation Assay for Nurr1/retinoid X receptor (RXR) (AID 2283385)
# In short: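 Interaction of bait and prey reconstitutes a functional reporter, whose fluorescence was measured in HEK293T cells dosed with compound for 8 hours. Signal gain relative to DMSO defined the single endpoint.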
# [10] = target: Peroxisome proliferator-activated receptor gamma (Homo sapiens) (UniProt P37231); assay: OT_PPARg_PPARgSRC1_0480: Odyssey Thera (OT) 8-hour Protein-Complementation Assay for Peroxisome Proliferator-activated Receptor Gamma / SRC-1 Co-activator (AID 2283387)
# In short: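 HEK293T transiently transfected with PPARg and SRC-1 fused to Venus YFP fragments, compounds 8 h at 37C. Fixed, Draq5-stained cells imaged; nuclear/cytoplasmic 488 nm fluorescence ratio over at least 350 cells per image; gain fitted versus DMSO.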
# [11] = target: Peroxisome proliferator-activated receptor gamma (Homo sapiens) (UniProt P37231); assay: OT_PPARg_PPARgSRC1_1440: Odyssey Thera (OT) 24-hour Protein-Complementation Assay for Peroxisome Proliferator-activated Receptor Gamma/ SRC-1 Co-activator (AID 2283388)
# In short: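 HEK293T cells transiently transfected with PPARg and SRC-1 fused via (Gly4Ser)2 linker to split Venus YFP fragments (IFP1/IFP2) were dosed 24 h; fixed, Draq5-stained, imaged at 488/635 nm; nuclear/cytoplasmic fluorescence ratio scored versus DMSO baseline, gain-of-signal.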
# [12] = read-out: Fatty acid synthase (Homo sapiens) (UniProt P49327); assay: LTEA_HepaRG_FASN: Life Technologies and Expression Analysis (LTEA) Assay for Fatty Acid Synthase (FASN) using HepaRG (AID 2283448; active means hit-call score of the fitted dose curve at least 0.9, where 1 is the maximum; inactive means score below 0.9); details: mRNA level, 48 h; actives raise or lower the signal
# In short: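 Cells were plated, cultured 48 h, switched to serum-free induction medium, then dosed in duplicate (max 100 uM, half-log dilutions, 0.5% DMSO) for 48 h. RNA was then isolated and FASN quantified by qRT-PCR.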
# [13] = read-out: Cyclin D2 (CCND2), CCND2 (gene 894); assay: LTEA_HepaRG_CCND2: Life Technologies and Expression Analysis (LTEA) Assay for Cyclin D2 (CCND2) using HepaRG (AID 2283449; active means hit-call score of the fitted dose curve at least 0.9, where 1 is the maximum; inactive means score below 0.9); details: mRNA level, 48 h; actives raise or lower the signal
# In short: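 CCND2 transcript levels, quantified by qRT-PCR and normalised to three housekeeping genes, were fitted bidirectionally against 0.5% DMSO. HepaRG cultures were dosed 48 h in duplicate with an 8-point half-log series up to 100 uM.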
# [14] = read-out: Cyclin Dependent Kinase Inhibitor 1A (CDKN1A), CDKN1A (gene 1026); assay: LTEA_HepaRG_CDKN1A: Life Technologies and Expression Analysis (LTEA) Assay for Cyclin Dependent Kinase Inhibitor 1A (CDKN1A) using HepaRG (AID 2283450; active means hit-call score of the fitted dose curve at least 0.9, where 1 is the maximum; inactive means score below 0.9); details: mRNA level, 48 h; actives raise or lower the signal
# In short: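 Differentiated human HepaRG cells, pre-cultured 48 h, were exposed in duplicate for 48 h in serum-free induction medium to eight half-log concentrations up to 100 uM (0.5% DMSO). CDKN1A mRNA was measured by qRT-PCR, normalized to ACTB/GAPDH/POLR2A, bidirectionally fitted versus DMSO.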
# [15] = read-out: Cyclin D1 (CCND1), CCND1 (gene 595); assay: LTEA_HepaRG_CCND1: Life Technologies and Expression Analysis (LTEA) Assay for Cyclin D1 (CCND1) using HepaRG (AID 2283451; active means hit-call score of the fitted dose curve at least 0.9, where 1 is the maximum; inactive means score below 0.9); details: mRNA level, 48 h; actives raise or lower the signal
# In short: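 Differentiated human HepaRG cells in serum-free induction medium were exposed 48 h to eight half-log concentrations up to 100 uM in 0.5% DMSO; mRNA quantified by TaqMan qRT-PCR, normalized to ACTB, GAPDH, POLR2A, fitted bidirectionally versus DMSO.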
# [16] = read-out: catalase (CAT), CAT (gene 847); assay: LTEA_HepaRG_CAT: Life Technologies and Expression Analysis (LTEA) Assay for catalase (CAT) using HepaRG (AID 2283452; active means hit-call score of the fitted dose curve at least 0.9, where 1 is the maximum; inactive means score below 0.9); details: mRNA level, 48 h; actives raise or lower the signal
# In short: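 Expression of CAT was quantified by TaqMan qRT-PCR with ACTB/GAPDH/POLR2A normalization after 48 h chemical exposure of HepaRG. Eight-point half-log series, top 100 uM, in 0.5% DMSO; gain or loss fitted against vehicle.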
# [17] = read-out: flavin-containing dimethylaniline monooxygenases 3 (FMO3), FMO3 (gene 2328); assay: LTEA_HepaRG_FMO3: Life Technologies and Expression Analysis (LTEA) Assay for flavin-containing dimethylaniline monooxygenases 3 (FMO3) using HepaRG (AID 2283453; active means hit-call score of the fitted dose curve at least 0.9, where 1 is the maximum; inactive means score below 0.9); details: mRNA level, 48 h; actives raise or lower the signal
# In short: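 FMO3 transcript quantified by TaqMan qRT-PCR against three housekeeping genes after 48 h chemical exposure of HepaRG cells. Eight-point half-log series, top 100 uM, 0.5% DMSO vehicle; phenobarbital 1mM induction control; up- or down-regulation fitted.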
# [18] = read-out: Cytochrome P450 (CYP1A1), CYP1A1 (gene 1543); assay: LTEA_HepaRG_CYP1A1: Life Technologies and Expression Analysis (LTEA) Assay for Cytochrome P450 (CYP1A1) using HepaRG (AID 2283454; active means hit-call score of the fitted dose curve at least 0.9, where 1 is the maximum; inactive means score below 0.9); details: mRNA level, 48 h; actives raise or lower the signal
# In short: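 Differentiated HepaRG cells in serum-free induction medium were exposed in duplicate for 48 h to eight half-log concentrations up to 100 uM in 0.5% DMSO. CYP1A1 mRNA was quantified by TaqMan qRT-PCR, normalized to ACTB, GAPDH and POLR2A.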
# Sequence of Peroxisome proliferator-activated receptor gamma (Homo sapiens) (P37231 whole entry, looked up, the tested form may be a part): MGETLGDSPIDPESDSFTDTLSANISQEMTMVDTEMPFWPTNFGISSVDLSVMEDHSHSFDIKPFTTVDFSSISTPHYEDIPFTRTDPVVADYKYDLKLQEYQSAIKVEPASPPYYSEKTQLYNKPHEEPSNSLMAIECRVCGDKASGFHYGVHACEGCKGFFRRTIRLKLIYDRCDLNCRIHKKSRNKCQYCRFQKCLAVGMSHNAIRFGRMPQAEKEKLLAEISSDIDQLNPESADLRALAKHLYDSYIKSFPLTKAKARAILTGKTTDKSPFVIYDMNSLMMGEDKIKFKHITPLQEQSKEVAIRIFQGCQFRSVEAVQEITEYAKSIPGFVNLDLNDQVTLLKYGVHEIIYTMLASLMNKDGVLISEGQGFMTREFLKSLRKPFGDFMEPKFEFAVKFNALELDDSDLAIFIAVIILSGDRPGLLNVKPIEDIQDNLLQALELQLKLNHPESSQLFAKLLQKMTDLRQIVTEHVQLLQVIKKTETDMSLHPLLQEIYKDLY
# Sequence of Estrogen receptor (Homo sapiens) (P03372 whole entry, looked up, the tested form may be a part): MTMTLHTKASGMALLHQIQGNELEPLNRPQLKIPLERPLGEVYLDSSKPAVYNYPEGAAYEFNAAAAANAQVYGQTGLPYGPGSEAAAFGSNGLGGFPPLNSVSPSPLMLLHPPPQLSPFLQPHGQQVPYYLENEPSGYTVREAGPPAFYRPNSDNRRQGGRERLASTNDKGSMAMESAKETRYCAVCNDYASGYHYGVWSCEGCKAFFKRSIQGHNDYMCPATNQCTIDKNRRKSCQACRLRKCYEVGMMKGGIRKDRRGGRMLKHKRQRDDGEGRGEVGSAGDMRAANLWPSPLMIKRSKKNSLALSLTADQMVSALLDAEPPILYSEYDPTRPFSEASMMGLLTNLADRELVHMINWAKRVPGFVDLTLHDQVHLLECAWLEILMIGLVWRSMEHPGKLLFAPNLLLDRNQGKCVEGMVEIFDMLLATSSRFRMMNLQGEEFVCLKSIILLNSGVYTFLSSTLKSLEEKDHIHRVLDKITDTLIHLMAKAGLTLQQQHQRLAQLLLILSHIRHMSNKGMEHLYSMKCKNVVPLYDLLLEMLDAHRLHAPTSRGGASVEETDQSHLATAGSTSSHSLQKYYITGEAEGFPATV
# T1 sequence (P03372 whole entry, looked up, the tested form may be a part): as above
# T1 sequence (Q92731 whole entry, looked up, the tested form may be a part): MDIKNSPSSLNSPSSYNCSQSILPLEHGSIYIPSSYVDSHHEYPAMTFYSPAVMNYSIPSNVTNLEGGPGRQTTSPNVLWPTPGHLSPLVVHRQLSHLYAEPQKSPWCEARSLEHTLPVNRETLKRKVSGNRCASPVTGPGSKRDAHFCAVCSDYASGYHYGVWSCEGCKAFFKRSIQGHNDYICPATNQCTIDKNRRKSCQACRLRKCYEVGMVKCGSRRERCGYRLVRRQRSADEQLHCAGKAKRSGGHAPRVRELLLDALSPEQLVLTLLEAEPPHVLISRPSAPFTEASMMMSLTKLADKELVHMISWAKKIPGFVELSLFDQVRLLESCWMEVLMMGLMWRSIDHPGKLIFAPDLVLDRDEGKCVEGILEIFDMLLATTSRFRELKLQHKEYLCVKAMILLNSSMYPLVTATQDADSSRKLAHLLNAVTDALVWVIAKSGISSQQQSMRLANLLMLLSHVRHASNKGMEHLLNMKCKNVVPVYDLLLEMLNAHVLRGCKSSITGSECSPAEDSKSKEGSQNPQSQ
# Sequence of Retinoic acid receptor RXR-alpha (Homo sapiens) (P19793 whole entry, looked up): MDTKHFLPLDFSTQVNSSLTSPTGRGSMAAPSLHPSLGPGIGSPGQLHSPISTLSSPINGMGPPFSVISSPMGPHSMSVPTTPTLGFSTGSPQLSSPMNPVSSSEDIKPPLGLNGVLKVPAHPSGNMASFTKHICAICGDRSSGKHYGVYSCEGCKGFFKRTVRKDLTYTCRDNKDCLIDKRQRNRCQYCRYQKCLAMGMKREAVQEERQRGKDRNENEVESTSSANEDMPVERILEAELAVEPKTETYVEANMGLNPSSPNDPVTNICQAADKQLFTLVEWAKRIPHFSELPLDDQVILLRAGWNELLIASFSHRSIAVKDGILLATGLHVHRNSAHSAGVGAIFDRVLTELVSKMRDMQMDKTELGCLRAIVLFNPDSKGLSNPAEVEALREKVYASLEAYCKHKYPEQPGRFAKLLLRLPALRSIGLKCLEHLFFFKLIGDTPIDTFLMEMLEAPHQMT
# Sequence of Estrogen receptor beta (Homo sapiens) (Q92731 whole entry, looked up, the tested form may be a part): as the sequence (Q92731 whole entry, looked up, the tested form may be a part) above
# Sequence of Fatty acid synthase (Homo sapiens) (P49327 whole entry, looked up): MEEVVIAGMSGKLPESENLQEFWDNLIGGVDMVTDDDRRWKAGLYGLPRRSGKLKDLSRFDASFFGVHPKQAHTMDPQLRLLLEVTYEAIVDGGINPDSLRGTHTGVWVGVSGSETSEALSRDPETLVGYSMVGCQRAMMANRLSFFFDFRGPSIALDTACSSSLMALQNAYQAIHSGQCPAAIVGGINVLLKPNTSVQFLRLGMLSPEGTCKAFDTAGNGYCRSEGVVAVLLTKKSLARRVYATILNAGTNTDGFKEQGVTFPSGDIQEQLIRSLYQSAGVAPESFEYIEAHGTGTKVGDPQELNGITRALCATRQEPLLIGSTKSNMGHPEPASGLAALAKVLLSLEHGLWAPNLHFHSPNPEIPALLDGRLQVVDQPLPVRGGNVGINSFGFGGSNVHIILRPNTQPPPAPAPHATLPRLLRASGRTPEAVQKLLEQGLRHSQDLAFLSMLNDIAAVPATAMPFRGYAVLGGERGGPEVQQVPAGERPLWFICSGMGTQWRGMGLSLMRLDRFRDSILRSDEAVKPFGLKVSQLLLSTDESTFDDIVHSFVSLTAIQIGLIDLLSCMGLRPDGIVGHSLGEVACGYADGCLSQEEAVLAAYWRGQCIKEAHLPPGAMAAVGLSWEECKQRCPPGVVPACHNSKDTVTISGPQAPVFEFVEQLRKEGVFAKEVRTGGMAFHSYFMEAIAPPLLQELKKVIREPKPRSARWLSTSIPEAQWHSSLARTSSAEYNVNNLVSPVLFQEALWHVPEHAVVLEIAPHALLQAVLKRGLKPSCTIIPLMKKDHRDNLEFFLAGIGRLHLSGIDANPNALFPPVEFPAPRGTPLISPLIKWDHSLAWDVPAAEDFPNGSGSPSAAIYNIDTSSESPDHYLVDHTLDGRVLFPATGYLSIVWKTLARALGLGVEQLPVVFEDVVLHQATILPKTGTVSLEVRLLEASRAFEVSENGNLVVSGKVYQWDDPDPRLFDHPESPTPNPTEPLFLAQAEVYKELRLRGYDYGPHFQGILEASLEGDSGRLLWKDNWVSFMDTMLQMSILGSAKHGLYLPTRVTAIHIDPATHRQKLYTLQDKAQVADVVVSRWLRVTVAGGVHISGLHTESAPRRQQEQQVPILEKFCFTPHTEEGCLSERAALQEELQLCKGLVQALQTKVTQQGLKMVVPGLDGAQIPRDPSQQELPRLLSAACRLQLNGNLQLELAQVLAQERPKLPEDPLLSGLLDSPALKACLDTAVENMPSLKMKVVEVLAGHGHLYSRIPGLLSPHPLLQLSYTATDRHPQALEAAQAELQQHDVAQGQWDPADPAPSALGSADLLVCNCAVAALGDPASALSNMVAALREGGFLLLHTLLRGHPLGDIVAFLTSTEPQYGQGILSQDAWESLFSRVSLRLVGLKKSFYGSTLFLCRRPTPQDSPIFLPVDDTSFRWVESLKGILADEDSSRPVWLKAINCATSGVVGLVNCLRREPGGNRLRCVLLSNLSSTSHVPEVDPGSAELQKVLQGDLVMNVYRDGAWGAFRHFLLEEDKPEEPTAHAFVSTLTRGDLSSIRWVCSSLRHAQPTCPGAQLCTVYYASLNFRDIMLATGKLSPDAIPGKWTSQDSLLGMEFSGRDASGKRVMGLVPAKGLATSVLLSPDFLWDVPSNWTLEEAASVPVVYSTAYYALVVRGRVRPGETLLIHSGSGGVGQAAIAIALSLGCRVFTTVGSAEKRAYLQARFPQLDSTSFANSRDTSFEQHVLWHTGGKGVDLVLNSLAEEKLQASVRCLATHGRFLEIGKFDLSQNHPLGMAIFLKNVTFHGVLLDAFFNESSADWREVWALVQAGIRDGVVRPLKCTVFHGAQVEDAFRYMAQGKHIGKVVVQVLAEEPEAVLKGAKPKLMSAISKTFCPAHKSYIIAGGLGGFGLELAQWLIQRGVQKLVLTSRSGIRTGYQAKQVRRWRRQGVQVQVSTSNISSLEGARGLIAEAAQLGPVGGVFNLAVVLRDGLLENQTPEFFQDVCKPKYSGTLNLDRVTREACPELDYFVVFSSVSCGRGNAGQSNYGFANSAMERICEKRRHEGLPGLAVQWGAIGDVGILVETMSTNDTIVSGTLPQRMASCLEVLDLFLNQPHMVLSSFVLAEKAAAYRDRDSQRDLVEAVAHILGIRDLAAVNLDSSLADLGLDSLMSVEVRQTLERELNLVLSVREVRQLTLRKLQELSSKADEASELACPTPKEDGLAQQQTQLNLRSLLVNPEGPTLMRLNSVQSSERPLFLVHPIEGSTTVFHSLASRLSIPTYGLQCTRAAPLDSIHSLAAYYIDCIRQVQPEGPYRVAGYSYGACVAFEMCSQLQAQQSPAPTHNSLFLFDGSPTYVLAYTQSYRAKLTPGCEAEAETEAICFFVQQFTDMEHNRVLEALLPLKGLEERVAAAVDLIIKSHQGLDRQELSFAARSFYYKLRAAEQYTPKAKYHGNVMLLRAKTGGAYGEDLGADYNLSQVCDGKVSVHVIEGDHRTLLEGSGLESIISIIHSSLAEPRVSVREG
smiles,measurement,setting,value
c1cc[n+]2c(c1)-c1cccc[n+]1CC2,outcome,[1],inactive
same,outcome,[2],inactive
same,outcome,[3],inactive
same,outcome,[4],inactive
same,outcome,[5],inactive
same,outcome,[6],inactive
same,outcome,[7],inactive
same,outcome,[8],inactive
same,outcome,[9],inactive
same,outcome,[10],inactive
same,outcome,[11],inactive
same,outcome,[12],inactive
same,outcome,[13],inactive
same,outcome,[14],inactive
same,outcome,[15],inactive
same,outcome,[16],inactive
same,outcome,[17],inactive
same,AC50,[18],22.4 µM (active)
